PubChem BioAssay
For some assays here: Entries with a potency or affinity are not part of this list. Activity calls are given as the source filed them.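 The calls were made as follows, unless noted: active = hit in primary screen, with calcium signal over 5 SD above buffer well mean in both duplicates; inactive = the rest.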

What was measured:
[1] = system: TRPC4 beta (transient receptor potential cation channel C4), mouse; experiment: activators of mouse TRPC4 channel, confirmation, cell-based, Fluo4 calcium, HEK293 TRPC4beta/mu-opioid, duplicates, 10 µM (AID 2426;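 active = fluorescence ratio normalized to control raised more than 50% in primary screen plus both repeat runs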;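 as to activation: percent rise of integrated ratio over buffer wells lacking compound which define 0%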); conditions: Fluo4 calcium fluorescence, at 10 µM; active compounds read high
[2] = system: transient receptor potential cation channel C4 beta (TRPC4), mouse; experiment: activators of mouse TRPC4 channel, confirmation, cell-based, second round, Fluo4, HEK293 TRPC4beta/mu-opioid, 1 µM (AID 2461;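 active = primary screen active and over 50% activation in each of two duplicate runs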;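 as to activation: 0% = wells without test compound as baseline of integrated fluorescence ratio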); conditions: Fluo4 calcium fluorescence, at 1 µM; active compounds read high
[3] = system: TRPC4 (transient receptor potential cation channel C4 beta), mouse; experiment: positive allosteric modulators of mouse TRPC4, confirmation, cell-based, second round, Fluo-4, HEK293 TRPC4beta/mu-opioid, 1 µM (AID 2554;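 active = primary screen hit whose fluorescence ratio, in both repeats, exceeds the weak agonist control mean by 3 SD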); conditions: DAMGO EC20, Fluo-4 calcium flux, at 1 µM; active compounds read high
[4] = system: TRPC4 beta (transient receptor potential cation channel C4), mouse; experiment: positive allosteric modulators of mouse TRPC4, confirmation, cell-based, Fluo-4, HEK293 TRPC4beta/mu-opioid (AID 2555;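 active = primary screen hit whose calcium fluorescence ratio, in both repeats, exceeds the weak agonist control mean by 3 SD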); conditions: DAMGO EC20, Fluo-4 calcium flux, at 10 µM; active compounds read high
[5] = biological target: Short transient receptor potential channel 4 (Mus musculus) (UniProt Q9QUQ5); experiment: inhibitors of mouse TRPC4 channel, confirmation, cell-based, Fluo4, HEK293 TRPC4beta/mu-opioid (AID 2636;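 active = calcium signal cut by more than 3 SD below the full-agonist control yet still positive, in both repeats and the earlier primary screen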); conditions: DAMGO, Fluo4 calcium flux, at 10 µM; active compounds read high
Chain of Short transient receptor potential channel 4 (Mus musculus) (Q9QUQ5 whole entry, looked up): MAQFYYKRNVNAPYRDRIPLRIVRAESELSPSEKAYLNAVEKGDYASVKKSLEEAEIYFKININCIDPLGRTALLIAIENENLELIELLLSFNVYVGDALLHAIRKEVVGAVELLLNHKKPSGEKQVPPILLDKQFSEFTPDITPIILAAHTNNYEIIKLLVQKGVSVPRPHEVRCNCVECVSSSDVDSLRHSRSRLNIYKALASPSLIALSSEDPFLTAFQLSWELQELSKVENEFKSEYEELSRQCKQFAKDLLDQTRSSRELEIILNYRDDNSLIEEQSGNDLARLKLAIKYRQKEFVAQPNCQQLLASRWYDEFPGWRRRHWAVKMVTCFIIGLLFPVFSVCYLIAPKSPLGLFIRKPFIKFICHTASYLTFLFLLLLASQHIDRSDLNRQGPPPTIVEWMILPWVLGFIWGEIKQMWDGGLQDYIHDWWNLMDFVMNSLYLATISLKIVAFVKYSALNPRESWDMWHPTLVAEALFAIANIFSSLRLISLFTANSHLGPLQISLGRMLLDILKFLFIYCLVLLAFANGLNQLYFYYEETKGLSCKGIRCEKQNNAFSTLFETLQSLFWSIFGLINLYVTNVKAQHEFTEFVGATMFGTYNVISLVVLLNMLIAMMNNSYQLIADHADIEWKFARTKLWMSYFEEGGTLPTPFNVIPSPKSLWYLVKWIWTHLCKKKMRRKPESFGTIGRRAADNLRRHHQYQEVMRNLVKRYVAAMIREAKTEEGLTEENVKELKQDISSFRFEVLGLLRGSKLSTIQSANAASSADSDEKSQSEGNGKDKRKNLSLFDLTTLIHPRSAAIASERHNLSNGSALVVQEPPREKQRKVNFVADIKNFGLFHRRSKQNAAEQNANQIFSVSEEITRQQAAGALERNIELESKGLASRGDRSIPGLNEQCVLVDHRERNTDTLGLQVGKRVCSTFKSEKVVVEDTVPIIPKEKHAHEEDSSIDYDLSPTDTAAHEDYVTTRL

[6] = biological target: Short transient receptor potential channel 4 (Mus musculus) (UniProt Q9QUQ5); experiment: inhibitors of mouse TRPC4 channel, confirmation, cell-based, second round, Fluo4, HEK293 TRPC4beta/mu-opioid, 1 µM (AID 2637;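 active = calcium signal ratio cut to more than 3 SD under the fully stimulated control mean yet still positive, in both repeats and the primary screen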); conditions: Fluo4 calcium flux, DAMGO, at 1 µM; active compounds read high
[7] = biological target: Short transient receptor potential channel 4 (Mus musculus) (UniProt Q9QUQ5); experiment: TRPC4 positive allosteric modulators, dose response, cell-based, HEK293 TRPC4/mu-opioid, Fluo-4 calcium, EC20 DAMGO (AID 434941;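 active = earlier screen potentiator hit that boosts the TRPC4 ion channel at some dose, with a dose response; inactive = no potentiation, no dose response, or not a prior hit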;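 also: calcium entry triggered by an EC20 dose of DAMGO at the co-expressed mu-opioid receptor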)
[8] = biological target: Short transient receptor potential channel 4 (Mus musculus) (UniProt Q9QUQ5); experiment: mouse TRPC4 channel inhibitors, dose response, cell-based, HEK293 TRPC4/mu-opioid, Fluo-4 calcium (AID 434942;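 active = primary screen inhibitor hit that blocks the TRPC4 channel at some tested dose, yielding a dose curve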)
[9] = biological target: Short transient receptor potential channel 6 (Mus musculus) (UniProt Q61143); experiment: inhibition of mouse TRPC6 channel, confirmation, selectivity assay for TRPC4 inhibitor project, cell-based, HEK293, membrane potential dye, duplicate (AID 434948;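 active = active in primary screen and both duplicates, each dropping signal beyond three positive-control SD with fluorescence still positive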); conditions: HEK293 TRPC6, membrane potential dye fluorescence, at 10 µM, stimulated with maximal-effect acetylcholine; active compounds read high
Chain of Short transient receptor potential channel 6 (Mus musculus) (Q61143 whole entry, looked up): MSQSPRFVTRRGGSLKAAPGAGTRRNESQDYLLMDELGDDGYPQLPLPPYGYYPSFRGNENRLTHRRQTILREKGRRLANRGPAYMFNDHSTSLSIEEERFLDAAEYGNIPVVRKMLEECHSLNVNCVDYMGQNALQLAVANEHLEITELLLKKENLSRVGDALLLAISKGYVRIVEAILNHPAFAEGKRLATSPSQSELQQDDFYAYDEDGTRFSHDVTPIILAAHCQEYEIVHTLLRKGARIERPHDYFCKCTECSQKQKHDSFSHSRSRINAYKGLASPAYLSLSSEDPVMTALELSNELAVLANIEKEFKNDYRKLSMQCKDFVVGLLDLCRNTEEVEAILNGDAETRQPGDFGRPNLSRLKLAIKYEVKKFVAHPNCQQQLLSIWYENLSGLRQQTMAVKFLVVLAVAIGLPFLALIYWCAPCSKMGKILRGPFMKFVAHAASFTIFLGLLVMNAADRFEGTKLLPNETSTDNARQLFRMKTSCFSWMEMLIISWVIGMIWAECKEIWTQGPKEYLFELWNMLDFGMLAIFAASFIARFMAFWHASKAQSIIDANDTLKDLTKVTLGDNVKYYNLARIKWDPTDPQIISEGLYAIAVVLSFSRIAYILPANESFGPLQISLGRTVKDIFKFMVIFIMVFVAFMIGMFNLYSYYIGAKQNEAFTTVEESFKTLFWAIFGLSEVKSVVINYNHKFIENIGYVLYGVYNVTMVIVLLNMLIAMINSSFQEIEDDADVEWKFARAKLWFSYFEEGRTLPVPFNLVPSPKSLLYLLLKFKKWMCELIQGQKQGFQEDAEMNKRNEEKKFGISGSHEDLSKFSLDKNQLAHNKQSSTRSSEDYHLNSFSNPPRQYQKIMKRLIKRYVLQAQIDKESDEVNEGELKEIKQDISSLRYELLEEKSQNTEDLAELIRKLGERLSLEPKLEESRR

[10] = biological target: Short transient receptor potential channel 6 (Mus musculus) (UniProt Q61143); experiment: activation of mouse TRPC6 channel, confirmation, selectivity assay for TRPC4 activator project, cell-based, HEK293, membrane potential dye, duplicate (AID 434950;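 active = membrane potential signal rise above negative control mean plus 3 SD in both duplicates, also active in the earlier TRPC4 screen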;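 as to activation: 0% = buffer only wells and 100% = acetylcholine maximal-effect wells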); conditions: HEK293 TRPC6, membrane potential fluorescence, at 10 µM; active compounds read high
[11] = biological target: Short transient receptor potential channel 6 (Mus musculus) (UniProt Q61143); experiment: TRPC6 potentiation by TRPC4 potentiator hits, confirmation, selectivity assay for TRPC4 potentiator project, HEK293 cells, membrane potential dye, duplicate (AID 434952;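 active = compound raising the membrane signal above positive-control mean plus 3 SD in both repeats, and a primary screen hit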); conditions: HEK293 TRPC6, membrane potential dye fluorescence, at 10 µM, maximal acetylcholine added after compound; active compounds read high
[12] = biological target: Short transient receptor potential channel 4 (Mus musculus) (UniProt Q9QUQ5); experiment: calcium flux activators in TRPC4/5HT1a cells, counter-screen for TRPC4 activator project, cell-based, second counter screen, HEK293 TRPC4/5HT1a, Fluo-4 (AID 434977;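 active = calcium signal rise above buffer-control mean plus 5 SD in both duplicates, and also a hit in the primary screen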;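 as to activation: plate controls were assay buffer for no effect and maximal serotonin response for full effect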); conditions: Fluo-4 calcium flux, at 10 µM; active compounds read high
[13] = calcium flux inhibitors in TRPC4/5HT1a cells, confirmation, counter-screen for TRPC4 inhibitor project, cell-based, second counter screen, HEK293 TRPC4/5HT1a, Fluo-4 (AID 434978;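 active = primary screen active whose calcium signal fell more than 3 SD beyond the full-serotonin control mean in both duplicate plates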;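 also: serotonin given first at submaximal then at maximal dose after compound preincubation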); conditions: Fluo-4 calcium flux, at 10 µM, serotonin added to trigger calcium flux; active compounds read high
[14] = system: TRPC4 (mouse), co-expressed with 5HT1a in HEK293; experiment: calcium flux potentiators in TRPC4/5HT1a cells, confirmation, counter-screen for TRPC4 potentiator project, cell-based, second counter screen, HEK293 TRPC4/5HT1a, Fluo-4 (AID 434979;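 active = signal rise over 3 SD above mean of control wells given weak agonist, in both repeats and first screen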); conditions: Fluo-4 calcium flux, at 10 µM, serotonin added at its EC20 dose; active compounds read high
[15] = calcium flux activation in mu-opioid HEK293 cells, confirmation, counter-screen for TRPC4 activator project, cell-based, HEK293 mu-opioid receptor line (AID 449723); conditions: Fluo-4 calcium fluorescence, at 10 µM; active compounds read high;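 also: counter screen cells carry the mu-opioid receptor alone and lack TRPC4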
[16] = calcium flux enhancement in mu-opioid HEK293 cells, confirmation, counter-screen for TRPC4 allosteric potentiator project, cell-based, HEK293 mu-opioid receptor line (AID 449724;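 active = calcium signal rise more than 3 SD above the low-dose agonist control mean, in both duplicate plates and the primary screen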); conditions: Fluo-4 calcium flux, at 10 µM, compound added before EC20 DAMGO stimulus; active compounds read high

O=C(O)C1C2C=CC(C2)C1C(=O)NC1CCN(Cc2ccccc2)CC1 (centres undefined)
active: activation [1] 155% | activation [10] 32% | activation [12] 44.3%
inactive: outcome [2] | outcome [3] | outcome [4] | outcome [5] | outcome [6] | outcome [7] | outcome [8] | outcome [9] | outcome [11] | outcome [13] | outcome [14] | outcome [15] | outcome [16]

CN1C(CC(=O)Nc2ccc(Br)cc2)c2ccccc2CC1(C)C (centres undefined)
active: activation [1] 97% | activation [10] 28.5% | activation [12] 7.45%
inactive: outcome [2] | outcome [3] | outcome [4] | outcome [5] | outcome [6] | outcome [7] | outcome [8] | outcome [9] | outcome [11] | outcome [13] | outcome [14] | outcome [15] | outcome [16]

O=S(=O)(NCCc1csc(-c2ccccc2)n1)c1cccnc1
inactive: outcome [2] | outcome [3] | outcome [4] | outcome [5] | outcome [6] | outcome [7] | outcome [8] | outcome [9] | outcome [11] | outcome [13] | outcome [14] | outcome [15] | outcome [16]
active: activation [1] 93% | activation [10] 59% | activation [12] 26.7%

CNC[C@H](Cc1ccccc1)NC[C@@H](Cc1cccc2ccccc12)NCCc1ccc(C)cc1
active: activation [1] 228% | activation [12] 68.3% | activation [15] 37.9%
inactive: outcome [2] | outcome [3] | outcome [4] | outcome [5] | outcome [6] | outcome [7] | outcome [8] | outcome [9] | outcome [10] | outcome [11] | outcome [13] | outcome [14] | outcome [16]

COC(=O)c1ccc(N2CCN(C)CC2)c(NC(=O)c2ccc(Br)o2)c1
inactive: outcome [2] | outcome [3] | outcome [4] | outcome [5] | outcome [6] | outcome [7] | outcome [8] | outcome [9] | outcome [10] | outcome [11] | outcome [13] | outcome [14] | outcome [15] | outcome [16]
active: activation [1] 148% | activation [12] 13.3%

O=C(CC(=O)c1c(F)cccc1Cl)c1ccccc1O
inactive: outcome [2] | outcome [3] | outcome [4] | outcome [5] | outcome [6] | outcome [7] | outcome [8] | outcome [9] | outcome [11] | outcome [13] | outcome [14] | outcome [16]
active: activation [1] 157% | activation [10] 37% | activation [12] 98.7% | activation [15] 33.3%

COc1ccc(C(CNC(=O)CCOc2ccccc2)N(C)C)cc1 (centres undefined)
active: activation [1] 145% | activation [2] 77% | activation [10] 45%
inactive: outcome [3] | outcome [4] | outcome [5] | outcome [6] | outcome [7] | outcome [8] | outcome [9] | outcome [11] | outcome [12] | outcome [13] | outcome [14] | outcome [15] | outcome [16]

COc1ccc2c(Cl)c(-c3nnc4n3CCCCC4)sc2c1
inactive: outcome [2] | outcome [3] | outcome [4] | outcome [5] | outcome [6] | outcome [7] | outcome [8] | outcome [9] | outcome [11] | outcome [12] | outcome [13] | outcome [14] | outcome [15] | outcome [16]
active: activation [1] 117% | activation [10] 52%

CN1CCC(=O)N([C@H](CSc2ccc(Br)cc2)Cc2ccccc2)CC1
active: activation [10] 33%
inactive: outcome [1] | outcome [2] | outcome [3] | outcome [4] | outcome [5] | outcome [6] | outcome [7] | outcome [8] | outcome [9] | outcome [11] | outcome [12] | outcome [13] | outcome [14] | outcome [15] | outcome [16]

Cn1c(N2CCN(C(=O)Nc3ccc(C(F)(F)F)cc3)CC2)nc2ccccc21
active: activation [1] 81% | activation [12] 31.2%
inactive: outcome [2] | outcome [3] | outcome [4] | outcome [5] | outcome [6] | outcome [7] | outcome [8] | outcome [9] | outcome [10] | outcome [11] | outcome [13] | outcome [14] | outcome [15] | outcome [16]

COc1ccc(C(=O)C2CCCN(C3Cc4ccccc4C3)C2)cc1OC (centres undefined)
active: activation [1] 128% | activation [10] 81.5% | activation [12] 110%
inactive: outcome [2] | outcome [3] | outcome [4] | outcome [5] | outcome [6] | outcome [7] | outcome [8] | outcome [9] | outcome [11] | outcome [13] | outcome [14] | outcome [15] | outcome [16]

O=C1S/C(=C\c2ccc(N3CCOCC3)o2)C(=O)N1Cc1c(F)cccc1Cl
active: activation [10] 280% | potentiation, percent of control [11] 191%
inactive: outcome [1] | outcome [2] | outcome [3] | outcome [4] | outcome [5] | outcome [6] | outcome [7] | outcome [8] | outcome [9] | outcome [12] | outcome [13] | outcome [14] | outcome [15] | outcome [16]

CCCCN(CC)CCNc1c(N2CCN(C(=O)OCC)CC2)c(=O)c1=O
active: activation [1] 155% | activation [10] 30.5%
inactive: outcome [2] | outcome [3] | outcome [4] | outcome [5] | outcome [6] | outcome [7] | outcome [8] | outcome [9] | outcome [11] | outcome [12] | outcome [13] | outcome [14] | outcome [15] | outcome [16]

CN(C)C(CNC(=S)Nc1ccccc1Cl)c1cccnc1 (centres undefined)
inactive: outcome [3] | outcome [4] | outcome [5] | outcome [6] | outcome [7] | outcome [8] | outcome [9] | outcome [10] | outcome [11] | outcome [12] | outcome [13] | outcome [14] | outcome [15] | outcome [16]
active: activation [1] 109% | activation [2] 144%
